Test systems include T-47D breast; BT-549 breast; MDA-MB-435 melanoma; SW-620 colon; MCF7 breast; HCT-116 colon; HCC-2998 colon; KM12 colon.
Holding throughout (test): NCI-60 one-dose screen, 48 h (100 = growth as untreated, 0 = no growth, -100 = all killed)
Details in all cases: 10 µM unless noted

The structures appear in SMILES notation. The panel holds about 83,000 compounds, 20% with a hit somewhere; the sample as a whole holds those more often.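 For each line, cells grew in 96-well plates with the test compound present at a single concentration for 48 hours.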 Values without a mark were called inactive. Calls of active or inactive are those of the source. The calls were made as follows: active = growth percent below 10; inactive = the rest.

`CC(=O)OC[C@H]1OC(Sc2sc(C(=O)c3ccc(Br)cc3)c(N)c2-c2nc3ccccc3s2)[C@H](OC(C)=O)[C@@H](OC(C)=O)[C@@H]1OC(C)=O` (stereo partly drawn): the growth is 73.7% with T-47D breast; 80.7% with BT-549 breast; 80.7% with MDA-MB-435 melanoma; 54% in the test on SW-620 colon; 62.7% in the test on MCF7 breast; 18.7% in the test with HCT-116 colon. Moreover, the values for the growth in the test on HCC-2998 colon and in the test on KM12 colon were 75.9% and 78.3%, respectively.
Consider `Nc1n[nH]c2cc(F)c([C@@H]3Nc4c(F)cc5[nH]ncc5c4[C@H]4C5CCC(C5)[C@@H]34)cc12` (stereo partly drawn), for which the growth is 83.8% with T-47D breast; -0.757% (active) in the test on BT-549 breast; -33.4% (active) in the test on MDA-MB-435 melanoma; 26.8% in the test with SW-620 colon; 21.6% in the test on MCF7 breast; -21.2% (active) in the test with HCT-116 colon. Moreover, the results for the growth in the test on HCC-2998 colon and in the test with KM12 colon were 7.27% (active) and -40.5% (active), respectively.
With `O=c1c2cc(F)ccc2sc2c(NCCN3CCCCC3)nc3ccccc3c12`, the growth is 66.9% in the test with T-47D breast; 75.1% in the test on BT-549 breast; 29.5% in the test on MDA-MB-435 melanoma; 29.1% in the test with SW-620 colon; 15.8% in the test on MCF7 breast; 25.3% with HCT-116 colon. The growth is 13.9% in the test with HCC-2998 colon and 29% with KM12 colon.
`CC1=C([Se]CC(OC(=O)CC[Se]c2ccccc2)C(=O)NCCCCCC(=O)OCc2ccccc2)C(=O)c2ccccc2C1=O` (stereo not drawn): the growth in the test with T-47D breast was 56%; in the test with BT-549 breast it was 39.9%; in the test with MDA-MB-435 melanoma, 20%; in the test with SW-620 colon it was 104%; in the test on MCF7 breast it was 30.2%; in the test with HCT-116 colon, -3.51% (active). In addition, the growth is 72% in the test with HCC-2998 colon and 9.71% (active) with KM12 colon.
`Cc1cc(NCc2cc(Nc3ccnc4cc(Cl)ccc34)ccc2F)nc(N2CCSCC2)n1`: the growth is -37.8% (active) with T-47D breast; 46.6% with BT-549 breast; -70.4% (active) in the test with MDA-MB-435 melanoma; -14.1% (active) in the test on SW-620 colon; 0.0561% (active) in the test on MCF7 breast; -29.1% (active) with HCT-116 colon. Further, the growth with HCC-2998 colon is 3.4% (active); in the test with KM12 colon, 14.9%.
Take `N#Cc1c(-c2cccc(Cl)c2)cc(-c2cccc(F)c2)[nH]c1=O`: the growth in the test with T-47D breast was 84.5%; with BT-549 breast it was 86.4%; in the test with MDA-MB-435 melanoma, 90.4%; in the test with SW-620 colon, 97%; in the test on MCF7 breast, 89.2%; in the test with HCT-116 colon it was 88.5%. For the same molecule, the growth in the test with HCC-2998 colon is 106%; with KM12 colon, 87.9%.
As for `C=CCOC1=CC(=O)c2ccccc2C1=O`, the growth with T-47D breast was 54.2%; in the test with BT-549 breast it was 95.4%; in the test with MDA-MB-435 melanoma, -67.5% (active); with SW-620 colon, 33.2%; in the test on MCF7 breast, -2.95% (active); with HCT-116 colon it was 8.07% (active). Also, the growth is 98% with HCC-2998 colon and 87.8% in the test with KM12 colon.
For `O=C(/C=C/c1ccco1)c1ccc(Nc2nc(Nc3ccc(F)cc3)nc(Nc3ccc(Cl)cc3)n2)cc1`, the growth in the test with T-47D breast is 46.6%; in the test with BT-549 breast, 78.7%; in the test with MDA-MB-435 melanoma, 88.5%; in the test with SW-620 colon it was 84.4%; with MCF7 breast, 33.4%; with HCT-116 colon, 62.5%. The growth was 54.8% in the test on HCC-2998 colon and 65.2% with KM12 colon.
For the molecule `COc1ccc(NC(=O)CSc2nc(C)c(C(C)=O)n2-c2ccc(Cl)cc2)cc1`, the growth in the test with T-47D breast was 80.5%; in the test with BT-549 breast, 80.4%; with MDA-MB-435 melanoma it was 89%; in the test on SW-620 colon, 96.1%; in the test on MCF7 breast it was 92.9%; in the test on HCT-116 colon it was 81.3%. For the same molecule, the growth with HCC-2998 colon is 90.3%; in the test on KM12 colon it was 95.5%.
Turning to `COc1cccc(C(=O)NCCCNc2cc(-c3cn(-c4ccccc4)nc3-c3cccc(OC)c3)ccn2)c1`, the growth was -4.96% (active) in the test with T-47D breast; 11% in the test with BT-549 breast; 40.2% in the test on MDA-MB-435 melanoma; 54.4% in the test on SW-620 colon; 37.5% with MCF7 breast; 30.5% in the test with HCT-116 colon. The growth in the test with HCC-2998 colon was 61.2%; in the test with KM12 colon, 43.5%.
Turning to `O=C(N=c1oc2ccccc2cc1-c1cc2ccccc2[nH]1)c1ccc(Cl)cc1`, the growth with T-47D breast was 47.5%; in the test with BT-549 breast, 76%; in the test with MDA-MB-435 melanoma it was 96.4%; in the test with SW-620 colon it was 25.1%; in the test on MCF7 breast, 30.4%; with HCT-116 colon it was 20%. Also, the figures for the growth in the test on HCC-2998 colon and in the test with KM12 colon were 81.9% and 29.1%, respectively.
With `OC(c1cccc(-n2ccc(C(F)(F)F)n2)c1)c1cnccc1NC1CCCCCC1` (stereo not drawn), the growth with T-47D breast was 22.6%; with BT-549 breast, 82.5%; in the test with MDA-MB-435 melanoma it was -77.4% (active); in the test on SW-620 colon it was -86.4% (active); with MCF7 breast, -14.4% (active); in the test on HCT-116 colon it was -79.4% (active). In addition, the growth in the test on HCC-2998 colon is -88.8% (active); in the test with KM12 colon, -47.1% (active).
Regarding `COc1ccc(C2=NN(C(=O)c3cc(OC)c(OC)c(OC)c3)C(c3ccc(Cl)cc3)C2)cc1OC` (stereo not drawn), the growth is 24.6% in the test on T-47D breast; 49.9% in the test with BT-549 breast; -43.3% (active) in the test with MDA-MB-435 melanoma; 30.1% in the test with SW-620 colon; 18.7% with MCF7 breast; 10.6% in the test on HCT-116 colon. The results for the growth in the test on HCC-2998 colon and in the test on KM12 colon were -62.4% (active) and 15.9%, respectively.
As for `O=C(NCCCNc1cc(-c2cn(-c3ccccc3)nc2-c2cccc(O)c2)ccn1)c1ccc(F)cc1`, the growth in the test with T-47D breast was -10.8% (active); in the test on BT-549 breast it was -6.04% (active); in the test with MDA-MB-435 melanoma it was -67.7% (active); in the test on SW-620 colon it was 5.38% (active); with MCF7 breast it was 13.7%; in the test with HCT-116 colon, 10.8%. Moreover, the growth in the test on HCC-2998 colon is -60% (active); in the test on KM12 colon it was 12%.
Consider `c1ccc(Nc2nc(-c3ccccn3)cs2)nc1`, for which the growth with T-47D breast is 26.4%; in the test on BT-549 breast, 43.9%; with MDA-MB-435 melanoma, 30.9%; in the test with SW-620 colon, 30.2%; in the test on MCF7 breast it was 14.7%; in the test with HCT-116 colon, 10.3%. The results for the growth with HCC-2998 colon and in the test on KM12 colon were 38.3% and 29%, respectively.
Regarding `CCCCCCCCCCCCCCCCCC1=NCCN1CCOC1=C(Cl)C(=O)c2ccccc2C1=O`, the growth in the test with T-47D breast is 12.6%; in the test with BT-549 breast it was 68%; in the test with MDA-MB-435 melanoma, 95.5%; in the test with SW-620 colon it was 7.23% (active); with MCF7 breast, 65.6%; with HCT-116 colon, 43.6%. Further, the figures for the growth with HCC-2998 colon and in the test on KM12 colon were 100% and 51%, respectively.

The values above are taken from PubChem BioAssay (NCI).
